The values that follow come from PubChem BioAssay (NCATS).

Inconclusive results are not listed. A number with no mark means an inactive call. Active and inactive are the calls of the source. The call rests on the fitted dose curve; in most records, active means well fitted curve in the direction sought with a large enough effect; inconclusive means small, poorly fitted or top-dose-only effect, or another doubt; inactive means no such curve, though single readings can be large; an effect the other way counts as inactive or inconclusive.

The target in experiment [1] is Cellular tumor antigen p53 (Homo sapiens) (UniProt P04637). The experiment in a line: Primary qHTS for small molecule compounds that upregulate eGFP-tagged delta133p53alpha (in N-terminal) cells. (AID 2060322). Further: nearly all actives have a fitted effect of over 75% in size. Further: potency means the concentration at half of the fitted maximal effect.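 On activation: series mostly up to about 56 µM; 0% = DMSO vehicle and 100% = reference activator.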 The conditions noted are these: NCI-H358 eGFP-delta133p53alpha fluorescence, 24 h; activation: active compounds read high. The procedure, abridged:
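NCI-H358 cells pre-induced 24 h with 10 ng/ml doxycycline to express N-terminal eGFP-delta133p53alpha, then dosed 24 h at 37C without doxycycline; fixed, Hoechst-stained, GFP intensity by laser scanning cytometry, normalized to DMSO (0%) and 57.5 uM 5-azacytidine (100%).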

Experiment [2] concerns the target Aldehyde dehydrogenase, mitochondrial (Homo sapiens) (UniProt P05091). Nature of the experiment: qHTS for Inhibitors of the Aldehyde Dehydrogenase Family (ALDH2) Primary screen (AID 2061308).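 Further: plate controls were vehicle for no effect and reference inhibitor for full effect; nearly all actives have a fitted effect of over 55% in size.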
Experiment [3] has as its target Retinaldehyde dehydrogenase 3 (Homo sapiens) (UniProt P47895). Nature of the experiment: qHTS for Inhibitors of the Aldehyde Dehydrogenase Family (ALDH1A3) Primary screen (AID 2061315).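 Further: plate controls were DMSO vehicle for no effect and reference inhibitor for full effect.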

Cellular tumor antigen p53 (Homo sapiens), sequence (P04637 whole entry, looked up): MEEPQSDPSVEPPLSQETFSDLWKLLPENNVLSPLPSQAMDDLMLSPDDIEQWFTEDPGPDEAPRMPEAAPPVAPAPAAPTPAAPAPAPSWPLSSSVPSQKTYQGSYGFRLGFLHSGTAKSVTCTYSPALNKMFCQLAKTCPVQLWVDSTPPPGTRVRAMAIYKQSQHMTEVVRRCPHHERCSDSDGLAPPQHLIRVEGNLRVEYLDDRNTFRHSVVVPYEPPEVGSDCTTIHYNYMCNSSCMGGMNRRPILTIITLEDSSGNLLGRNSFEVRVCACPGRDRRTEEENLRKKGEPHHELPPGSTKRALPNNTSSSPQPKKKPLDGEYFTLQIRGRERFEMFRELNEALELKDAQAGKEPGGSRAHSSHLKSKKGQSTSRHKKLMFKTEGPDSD

As for `C[C@@H]1CCCN1CCc1cc2cc(-c3ccc(C#N)cc3)ccc2o1`, the activation in experiment [1] was -11.5%. In addition, the Potency entry in experiment [2] and in experiment [3] was “inactive” throughout.

With `C/C=C/C=C/C=C/C(=O)OC1C=C2C(O)OC(=O)[C@]2(O)[C@@]2(C)CCCC(C)(C)[C@H]12` (some centres undefined), the activation in experiment [1] is -2.29%. Moreover, the Potency entry in experiment [2] and in experiment [3] was “inactive” throughout.

On to `O=C(Nc1ccn[nH]1)c1c(F)cccc1F`, for which the activation in experiment [1] is 12.3%. For the same molecule, the Potency entry in experiment [2] and in experiment [3] was “inactive” in each case.

On to `CC(=O)O[C@H]1CC[C@@]2(CI)C(=CC[C@@H]3[C@@H]2CC[C@]2(C)[C@@H]([C@H](C)CCCC(C)C)CC[C@@H]32)C1`, for which, in experiment [1], the activation was 21.7%. In addition, the activity change, negative = inhibition was -4.11% [at 11.2 µM] in experiment [2] and 5.91% [at 11.2 µM] in experiment [3].

Take `C=C(C)C(=O)O[C@H]1[C@H]2C(=C)C(=O)O[C@@H]2C[C@@H](C)/C=C\C(=O)[C@](C)(O)[C@@H]1OC(C)=O`: the Potency in experiment [1] was 4.65 µM (active). The Potency entry in experiment [2] and in experiment [3] was “inactive” in each case.

Regarding `CC(C)(O)/C=C/C(=O)[C@](C)(O)[C@H]1[C@H](O)C[C@@]2(C)[C@@H]3CC=C4[C@@H](C=C(O[C@@H]5O[C@H](CO)[C@@H](O)[C@H](O)[C@H]5O)C(=O)C4(C)C)[C@]3(C)C(=O)C[C@]12C`, in experiment [1], the activation is -13.7%. In addition, the Potency entry in experiment [2] and in experiment [3] was “inactive” throughout.

As for `Nc1nc(Nc2ccc(S(N)(=O)=O)cc2)n(C(=S)Nc2c(F)cccc2F)n1`, the Potency in experiment [1] was 2.13 µM (active). The Potency result in experiment [2] and in experiment [3] was “inactive” each time.

As to `O=C(c1ccc(F)cc1)N1CCCC(c2nc(-c3ccc(F)cc3)no2)C1` (centres undefined), in experiment [1], the activation is -1.91%. For the same molecule, the Potency result in experiment [2] and in experiment [3] was “inactive” in each case.

`O=C(Cc1ccc(-c2ccccc2)cc1)NC1CCC1`: the activation in experiment [1] is -1%. Also, the Potency result in experiment [2] and in experiment [3] was “inactive” each time.

Turning to `COC(=O)C1=COC(O[C@@H]2O[C@H](COC(=O)/C=C/c3ccc(O)cc3)[C@@H](O)[C@H](O)[C@H]2O)C2C(CO)=CCC12` (some centres undefined), the activation in experiment [1] is -23.7%. Moreover, the Potency result in experiment [2] and in experiment [3] was “inactive” in each case.

With `C[C@@H](c1ccccc1)N(C(N)=NC#N)c1cccc2ncccc12`, the activation in experiment [1] is 2.33%. Further, the Potency entry in experiment [2] and in experiment [3] was “inactive” each time.

With `O=C(Nc1c(-c2cccs2)nc2ccccn12)c1ccc(Cl)cc1`, in experiment [1], the activation was -8.59%. Besides, the Potency entry in experiment [2] and in experiment [3] was “inactive” throughout.

For `CC1(C)CC[C@]2(C(=O)O[C@@H]3O[C@H](CO)[C@@H](O)[C@H](O)[C@H]3O)CC[C@]3(C)C(=CCC4[C@@]5(C)C[C@@H](O)[C@H](O)[C@@](C)(CO)C5[C@H](O)C[C@]43C)C2C1` (some centres undefined), the activation in experiment [1] is 3.82%. Also, the Potency entry in experiment [2] and in experiment [3] was “inactive” throughout.

Take `COc1cc(C(=O)OC(COCCC(C)C)CN2CCOCC2)cc(OC)c1OC` (centres undefined): the activation in experiment [1] is 14.3%. For the same molecule, the Potency result in experiment [2] and in experiment [3] was “inactive” each time.

With `CC(=O)O[C@@H]1[C@H](O[C@@H]2OC[C@](O)(CO)[C@H]2O)[C@@H](O[C@@H]2O[C@@H](C)[C@H](O)[C@@H](O)[C@H]2O)[C@H](OC(=O)[C@]23CCC(C)(C)C[C@H]2C2=CCC4[C@@]5(C)C[C@H](O)[C@H](O[C@@H]6O[C@H](C(=O)O)[C@@H](O)[C@H](O)[C@H]6O)[C@@](C)(C(=O)O)C5CC[C@@]4(C)[C@]2(C)CC3)O[C@@H]1C` (some centres undefined), the activation in experiment [1] was 18.3%. In addition, the Potency result in experiment [2] and in experiment [3] was “inactive” in each case.

Regarding `CCN(CCNC(=O)Nc1ccccc1Br)c1cccc(C)c1`, the activation in experiment [1] is 5.67%. For the same molecule, the Potency result in experiment [2] and in experiment [3] was “inactive” each time.

Take `c1ccc(-c2cnn3cc(-c4ccc(OCCN5CCOCC5)cc4)cnc23)cc1`: the activation in experiment [1] is -17%. For the same molecule, the Potency entry in experiment [2] and in experiment [3] was “inactive” throughout.

Turning to `Cc1cc(F)ccc1-c1nc(NCCN=C(N)NC#N)nc2c1ccc(=O)n2-c1c(F)cccc1F`, the activation in experiment [1] is -4.46%. Moreover, the Potency entry in experiment [2] and in experiment [3] was “inactive” throughout.

Consider `CCOc1cc(CNC2CCCC2)cc(Cl)c1OCc1ccc(Cl)cc1`, for which, in experiment [1], the Potency is 21.3 µM (active). For the same molecule, the Potency entry in experiment [2] and in experiment [3] was “inactive” in each case.

On to `Cc1ccccc1N1CCN(S(=O)(=O)C[C@]23CC[C@H](C[C@@H]2NC(=O)[C@@H](N)CCS(C)(=O)=O)C3(C)C)CC1`, for which the activation in experiment [1] is 3.67%. The Potency entry in experiment [2] and in experiment [3] was “inactive” in each case.

In the case of `CC(C)C[C@@H](N)C(=O)N[C@H]1C(=O)N[C@@H](CC(N)=O)C(=O)N[C@H]2C(=O)N[C@H]3C(=O)N[C@H](C(=O)N[C@H](C(=O)O)c4cc(O)cc(O)c4-c4cc3ccc4O)[C@H](O)c3ccc(c(Cl)c3)Oc3cc2cc(c3O[C@@H]2O[C@H](CO)[C@@H](O)[C@H](O)[C@H]2O[C@H]2C[C@](C)(N)[C@H](O)[C@H](C)O2)Oc2ccc(cc2Cl)[C@H]1O`, the activation in experiment [1] was 6.33%. The Potency entry in experiment [2] and in experiment [3] was “inactive” throughout.

Consider `C[C@H](O)[C@H](O)/C=C/c1cccc(O)c1CO`, for which, in experiment [1], the activation was -15.3%. Besides, the Potency result in experiment [2] and in experiment [3] was “inactive” each time.

As to `COC(=O)C1=CO[C@@H](O[C@@H]2O[C@H](CO)[C@@H](O)[C@H](O)[C@H]2O)[C@@H]2[C@@H](C)[C@@H](O)C(O)[C@H]12` (some centres undefined), in experiment [1], the activation is 14.5%. Further, the Potency entry in experiment [2] and in experiment [3] was “inactive” in each case.
